This is a sample that favours compounds with a hit; in the whole collection about 9.9% have one here.
Tau fibril ThT: qHTS for Inhibitors of Tau Fibril Formation, Thioflavin T Binding. recombinant tau K18 P301L, heparin-induced fibrillization, ThT fluorescence. Potency, µM (doses to about 57.4 µM), inactives show at the highest dose activity, negative = inhibition, usual class: inhibitors. 270,000 compounds, 2.1% hits. AID 1460, 2008; active = well fitted curve in the direction sought with a large enough effect; inconclusive = small, poorly fitted or top-dose-only effect, or another doubt; inactive = no such curve, though single readings can be large; an effect the other way counts as inactive or inconclusive; note: nearly all actives have a fitted effect of over 55% in size
Target sequence (P10636 561-689 P618L limits assumed): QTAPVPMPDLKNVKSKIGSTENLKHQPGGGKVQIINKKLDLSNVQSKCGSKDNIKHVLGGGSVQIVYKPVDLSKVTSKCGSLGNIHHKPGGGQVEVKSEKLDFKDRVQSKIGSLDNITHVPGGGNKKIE
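ThT emission at 510 nm, taken 1 hr after adding 30 uM dye, quantifies aggregates formed when 20 uM heparin acts on human tau K18 P301L for 6 hr at 37 C.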
HPGD block: qHTS Assay for Inhibitors of HPGD (15-Hydroxyprostaglandin Dehydrogenase); 150,000 compounds, 4.3% hits; purified HPGD, NADH fluorescence kinetic, PGE2 substrate; Potency, µM, inactives show at the highest dose activity change, negative = inhibition, hits mostly inhibitors; AID 894, 2007
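NADH formation kinetics: reaction with 30 uM PGE2 and 1 mM NAD+ (final), 20 nM enzyme, Tris-HCl pH 8 with Tween 20, after 15 min compound preincubation at room temperature. Fluorescence change, last versus first of five reads.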
JMJD2E inh: qHTS Assay for Inhibitors of Human Jumonji Domain Containing 2E (JMJD2E); JMJD2E catalytic domain, FDH-coupled NADH fluorescence (FDH is formaldehyde dehydrogenase); 230,000 compounds, 1.6% hits; Potency, µM (doses to about 57.1 µM), inactives show at the top dose activity change, negative = inhibition, actives largely listed as inhibitors; Lysine-specific demethylase 4E (Homo sapiens), B2RXH2;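 note: 0% = wells with enzyme and -100% = buffer wells without enzyme; nearly all actives have a fitted effect of over 50% in size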
Target sequence (B2RXH2 1-337 limits assumed): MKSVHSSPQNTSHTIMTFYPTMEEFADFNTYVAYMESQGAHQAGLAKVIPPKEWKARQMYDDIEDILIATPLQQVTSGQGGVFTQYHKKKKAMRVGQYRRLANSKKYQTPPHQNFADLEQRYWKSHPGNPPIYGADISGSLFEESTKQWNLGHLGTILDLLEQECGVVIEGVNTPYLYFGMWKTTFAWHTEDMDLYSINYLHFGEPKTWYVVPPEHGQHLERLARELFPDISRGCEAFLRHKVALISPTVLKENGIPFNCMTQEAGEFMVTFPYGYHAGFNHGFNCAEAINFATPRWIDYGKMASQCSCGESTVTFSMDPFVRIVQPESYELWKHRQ
ALDH1A1 block: qHTS Assay for Inhibitors of Aldehyde Dehydrogenase 1 (ALDH1A1); 220,000 compounds, 7.3% hits; Potency, µM (doses to about 75.3 µM), for the others: at the top dose activity, negative = inhibition, most hits filed as inhibitors; Aldehyde dehydrogenase 1A1 (Homo sapiens), P00352; AID 1030, 2008; Purified ALDH1A1, NADH fluorescence, propionaldehyde substrate;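 note: plate controls were no enzyme wells and a reference inhibitor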
Tau fluor cs: Counterscreen qHTS for Inhibitors of Tau Fibril Formation, Fluorescence Polarization. tau K18 P301L (four-repeat tau fragment) Alexa594 fluorescence, heparin fibrillization. 280,000 compounds, 0.93% hits. Potency, µM (highest dose often 57.7 µM), without a hit: at the top dose activity change, negative = decrease. AID 1463, 2008; active = well fitted curve in the direction sought with a large enough effect; inconclusive = small, poorly fitted or top-dose-only effect, or another doubt; inactive = no such curve, though single readings can be large; an effect the other way counts as inactive or inconclusive; note: nearly all actives have a fitted effect of over 55% in size
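Human K18 P301L tau (15 uM unlabeled plus 0.24 uM Alexa 594-labeled, final) in 100 mM sodium acetate pH 7 was mixed with compound and 20 uM heparin and incubated 6 hr at 37 C.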
Tau FP inhib: qHTS for Inhibitors of Tau Fibril Formation, Fluorescence Polarization. Microtubule-associated protein tau (Homo sapiens), P10636. K18 P301L tau heparin fibrillization, Alexa594 FP, 6 h. Potency, µM (highest dose often 57.7 µM), inactives show at the top dose activity, negative = inhibition, hits mostly inhibitors. 280,000 compounds, 0.39% hits; active = well fitted curve in the direction sought with a large enough effect; inconclusive = small, poorly fitted or top-dose-only effect, or another doubt; inactive = no such curve, though single readings can be large; an effect the other way counts as inactive or inconclusive; note: nearly all actives have a fitted effect of over 55% in size
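Steps: dispense K18 P301L tau (15 uM plus 0.24 uM Alexa 594 tracer, final) in pH 7 sodium acetate; add compound; add heparin (20 uM final); incubate 6 hr, 37 C; add ThT (30 uM final); after 1 hr ambient, read FP.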
* marks the source's active call; other numbers are inactive results; ? = inconclusive; · = no result shown; [ ] = another dose, or the depositor's remark. Unless noted, calls come from the whole dose curve; as a rule, active = well fitted inhibition curve with a large enough effect (not every such curve was filed as active); inconclusive = small, poorly fitted or top-dose-only effect, or another doubt; inactive = no such curve, though single readings can be large or run the other way. Unless noted, % is set by controls: 0 for no effect and ±100 for the full control effect; potency is the fitted concentration of half-maximal effect.

SMILES | Tau fibril ThT | HPGD block | JMJD2E inh | ALDH1A1 block | Tau fluor cs | Tau FP inhib
CC(C)(C)C(=O)Cn1ncc(Br)c(Br)c1=O | ? | · | 2% | 7.9µM* | -2% | -13%
COc1ccc(CCC(=O)Nc2cccc(S(=O)(=O)N(C)C)c2)cc1OC | -5% | -8% | 3% | -9% | -2% | -4%
N/N=C(/Cc1nc2ccccc2[nH]1)c1ccc([N+](=O)[O-])cc1 | 5µM* | · | -15% | ? | -30% | -3%
O=C(N/N=C/c1ccc([N+](=O)[O-])cc1)c1cccc2cc[nH]c12 | ? | · | 3% | 6% | -18% | 6%
CC1(c2ccccc2)NC(=S)N2C1NC(=S)N2c1ccccc1 (stereo unspecified) | -14% | -2% | -5% | 32µM* | -3% | 5%
CCOC(=O)c1cccc(NS(=O)(=O)c2ccc3[nH]c4c(c3c2)CCCC4)c1 | -1% | · | · | · | 10µM*[quencher] | -2%
C#CCCCCCCCCCCCc1ccco1 | -9% | -23% | -5% | 20µM* | -7% | -8%
COC(=O)c1cc(C)[nH]c2c(C)cc3nc4ccccc4c3c12 | ? | · | ? | -8% | 25µM*[quencher] | ?
CN1CC(c2ccccc2)C2(SC(=S)N(Cc3ccco3)C2=O)C12C(=O)Nc1ccccc12 (stereo unspecified) | -20% | -15% | -4% | -2% | ? | ?
COc1ccc(NC(=O)CSc2nc3ccccc3n2CC(=O)N(C)C2CCCCC2)cc1 | -3% | · | · | · | -1% | 6%
O=C(O)c1ccc(-c2ccccc2C(F)(F)F)o1 | 10% | -7% | -8% | 5% | 10% | 6%
COc1ccc(NC(=O)Nc2ccc(Cc3ccncc3)cc2)c(OC)c1 | ? | 0% | 1% | 5% | 25µM*[quencher] | ?
C=C(C)CN=C1SC(C(=O)Nc2sc3c(c2C(=O)OC)CCC3)C(N)=C1C(N)=O (stereo unspecified) | ? | ? | ? | 25µM* | ? | 8%
CC1(C)CC(=O)C(C=NCCN2CCOCC2)=C(O)C1 | 0% | -12% | -1% | ? | -3% | -5%
COc1cc(OC)c(-c2cc(C(=O)NCc3ccc(F)cc3)c3c(-c4ccccc4)[nH]nc3n2)cc1OC | ? | · | · | · | ? | 4%
COc1ccc2c(c1)c(=O)c(S(=O)(=O)c1ccc(Cl)cc1)cn2Cc1cc(C)ccc1C | -9% | · | · | · | -3% | -5%
CCc1ccc(N2CCN(C(=O)N3CCOCC3)CC2)cc1 | -5% | · | -4% | 3% | -4% | -7%
Cc1ccc(-n2nc(C)c3c(C(=O)NCCc4ccc(S(N)(=O)=O)cc4)cc(C)nc32)cc1 | ? | · | · | · | -28% | -3%
CCCc1[nH]nc2c1C(c1cccc(OC(=O)c3ccco3)c1)C(C#N)=C(N)O2 (stereo unspecified) | ? | -29% | -22% | 8.9µM* | ? | 6%
COC(=O)C1=C(C)NC(=O)/C1=C\c1cc(C)n(-c2ccc(F)cc2)c1C | 16µM* | · | 20µM* | -9% | ? | 1%
Cc1ccc2[nH]c3c(N4CCN(Cc5ccc6c(c5)OCO6)CC4)ncnc3c2c1 | ? | · | -5% | -9% | -24% | ?
COC(=O)C1CCN(C(=O)CSc2nc3ccc(OC)cc3[nH]2)CC1 | -9% | · | -9% | 4% | -2% | 8%
CCN(C(=O)C(C)OC(=O)C1C(C(=O)OC)=C(C)NC(C)=C1C(=O)OC)c1ccccc1 (stereo unspecified) | 0% | · | ? | ? | 0% | 3%
